Measurements published in PubChem BioAssay (NCI).
Compounds without any hit were thinned out: in the full panel of roughly 83,000, 20% have a hit.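 Plates (96-well) were seeded with cells, treated with compound at one concentration, and incubated for 48 hours before percent growth was determined.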 Values without a mark were called inactive. Activity calls are given as the source filed them.

Test system: NCI-H460 lung
Assay: NCI-60 one-dose screen, 48 h (100 = growth as untreated, 0 = no growth, -100 = all killed)
Settings: 10 µM
Method: Growth inhibition of the NCI-H460 human Non-Small Cell Lung tumor cell line is measured as a screen for anti-cancer activity. Cells are grown in 96 well plates and exposed to the test compound for 48 hours. Compounds are tested at a single concentration, which is 10^-5 M for most compounds. The reported endpoint is percent growth (GI% or GIPRCNT), where numbers from 0 - 100% represent growth inhibition, and numbers from -100% - 0 represent cell death. For example, a value of 40 represents 60% growth inhibition. A value of 0 means no net growth occurred over the course of the experiment. A value of -40 indicates 40% of cells at the beginning of the experiment died by the end of the experiment. A value of -100 means all cells are dead at the end of the experiment.
NCI-60 Human Tumor Cell Lines Screen was performed using the standard one-dose NCI protocol, which is described in more detail at https://dtp.cancer.gov/discovery_development/nci-60/default.htm.
Compounds with GIPRCNT values below 10 were considered active. Activity score was based on GIPRCNT using the following formula: […]
Score is 0 for GIPRCNT values of 100 or above, 50 for GIPRCNT values of 0, and 100 for GIPRCNT values of -100.

Structure (SMILES) | growth
COc1ccc(-c2n/c(=C\c3c(O)[nH]c4ccccc34)cc3c2=Nc2ccccc2-3)cc1 | 9.63% (active)
COc1ccc(/C=C(\c2cc(OC)c(OC)c(OC)c2)c2nnc(-c3cccs3)o2)cc1 | 72.7%
Cc1cccc2c1O/C(=C\c1ncc([N+](=O)[O-])n1C)C2=O | -29.1% (active)
CC1(C)CC(=O)c2c(nc3ccc(Cl)cc3c2-c2ccccc2)C1 | 90.1%
O=C(N/N=C/c1ccccc1O)c1ccccc1 | 9.53% (active)
CCCc1c(C)nc2scc(-c3ccc(Cl)cc3)n2c1=O | 108%
COC(=O)[C@]12CC[C@@H](C)[C@H](C)[C@@H]1C1=CC[C@@H]3[C@@]4(C)C/C(=N\O)[C@H](O)[C@@]5(C)COC(=C45)C[C@@]3(C)[C@]1(C)CC2 | -76.5% (active)
C=CCN1C(=O)/C(=C\c2ccc3c(c2)CCC3)SC1=S | 107%
Cc1nc2ccc(-n3c(-c4ccc(Cl)cc4)nc4ccccc4c3=O)cc2n1Cc1ccccc1 | 102%
Nc1nc2c(nnn2C2CC(O)C(CO)O2)c(=O)[nH]1 (stereo not given) | 54.3%
CCOC(=O)c1c(C)n(-c2ccc(Cl)cc2)c2ccc(OC(=O)/C=C/c3ccccc3)cc12 | 99.1%
CCCCCCOc1ccc(/C=C/C(=O)c2ccc(B(O)O)cc2)cc1 | 91.7%
COc1ccc(-c2nc(SCC(=O)c3ccc(Br)cc3)[nH]c(=O)c2C#N)cc1 | 108%
CCCOCC(O)CNCCN (stereo not given) | 104%
CCOC(=O)c1ccc(N(C=O)CCC(=O)CCl)cc1 | 4.12% (active)
CCc1ccc(-c2nnc(COc3ccc(-c4nc5ccc(C)cc5[nH]4)cc3OC)o2)cc1 | 63.5%
CC(Oc1ccc(Cl)cc1)c1ccccc1 (stereo not given) | 104%
C/C(=N\NC(=O)c1sc(=S)n(C)c1N)c1cc2ccccc2o1 | 37.2%
CCCCn1c(=O)[nH]c2c(c1=O)C(c1ccc(Cl)cc1)c1c([nH]c(=O)n(CCCC)c1=O)N2 | 106%
Cc1ccc2nc3[nH]c(=O)[nH]c(=O)c3c(N)c2c1 | 81.2%

Structure (SMILES) | growth
COc1cc(C2C(C#N)=C(c3c[nH]c4ccccc34)Nc3nc(N)[nH]c(=O)c32)cc(OC)c1OC (stereo not given) | 106%
CCN(CC)CCOC(=O)c1ccc(NC(=O)Nc2cccc(Cl)c2)cc1 | 108%
Cc1nc2sccn2c1-c1csc(Nc2cccc(Cl)c2C)n1 | 61.2%
NC1CCC(Nc2nc(NCc3ccc(-c4ccco4)nc3)c3ncn(C4CCCC4)c3n2)CC1 (stereo not given) | 4.97% (active)
O=C1c2cc(Cl)ccc2-c2c(O)cc(Cl)cc21 | 99.5%
CCOC(=O)Nc1ccc2c(c1)C(=O)N(CCOC)c1ccccc1O2 | 23%
CC(=O)OC1Oc2ccccc2-c2oc(=O)c(-c3cc(=O)oc4cc(O)ccc34)cc21 (stereo not given) | 93.8%
O=C(NC1CCN(Cc2ccccc2)CC1)c1cc(-c2ccncc2)nc2ccc(Cl)cc12 | 6.31% (active)
O=C(O)CCCN1C(=O)NC2(C1=O)c1ccccc1-c1ccccc12 | 105%
N#C/C(=C\N1C(=O)/C(=C/c2cccc([N+](=O)[O-])c2)SC1=S)c1nc2ccccc2s1 | 94.7%
CS(=O)(=O)Nc1ccc(Nc2c3ccccc3nc3cc(Cl)ccc23)cc1 | 8.44% (active)
N/C(=N\O)c1cn(C2OC(CO)C(O)C2O)c2ncnc(N)c12 (stereo not given) | -44.1% (active)
CN(C)c1ccc2cc(-c3cc4c(oc3=O)-c3ccccc3OC4O)c(=O)oc2c1 (stereo not given) | 56.7%
O=C(Nc1cccc([N+](=O)[O-])c1)NN1CCCCCC1 | 91.2%
O=C(NC1CCCC1)c1ccc(N2CCC(NCc3cccc(C(F)(F)F)c3)CC2)cc1 | 99.5%
COc1cc(-c2nc3ccccc3[nH]2)ccc1OCc1nnc(-c2ccc(Br)cc2)o1 | 82.2%
COc1ccc(-c2nc(-c3nc4ccc(C)cc4[nH]3)c3ccccn23)cc1 | 52.1%
COc1ccc(-c2nc(NC(=O)CS(=O)(=O)c3ccc(F)cc3)sc2C)cc1 | 59.2%
COc1cc(/C=C/C(=O)c2cc(-c3ccc(F)cc3)ccc2O)cc(OC)c1OC | 80.6%
COc1cc(OC)cc(N2CCN(C(=O)Nc3nc4cc(F)ccc4nc3OC)CC2)c1 | 5% (active)
